# In PubChem BioAssay AID1159580 (chemical genetic matrix, 2015):
# “And” between values parts separate entries of the source, which are not always exact repeats. Equal entries are not always repeated. Screen size: about 5,500 compounds; about 2,000 (36%) were called active. Inconclusive results (about 18%) are left out. The list shows a part of the results. Unmarked numbers belong to inactive results. Rule as the data show it: active = normalized growth mostly below about 0.91 (no sharp cut-off); inconclusive = no clear call, values can overlap the other calls; inactive = mostly above about 0.92.
# Assay: chemical genetic growth profiling, strain panel (AID 1159580);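 also: tested at 20 µM; growth read once vehicle control cultures reached saturation at 30 °C; 1 = growth at the plate median or of vehicle wells; lower values mean less growth of the strain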
# Details: S. cerevisiae deletion strains, growth OD
smiles,measurement,setting,value
Clc1ccc2c(c1)C(N1CCNCC1)=Nc1ccccc1O2,normalized growth,"locus YAL013W, strain DEP1, hits give low values",0.984 and 1.02
same,normalized growth,"locus YAL021C, strain ccr4, hits give low values",0.829 (active)
same,normalized growth,"locus YAL026C, strain drs2, hits give low values",0.466 (active)
same,normalized growth,"locus YAL030W, strain snc1, hits give low values",0.978
same,normalized growth,"locus YAL040C, strain CLN3, hits give low values",1.01
same,normalized growth,"locus YBL061C, strain skt5, hits give low values",0.991
same,normalized growth,"locus YBR009C, strain hhf1, hits give low values",0.963
same,normalized growth,"locus YBR021W, strain FUR4, hits give low values",0.989
same,normalized growth,"locus YBR023C, strain chs3, hits give low values",0.969
same,normalized growth,"locus YBR171W, strain sec66, hits give low values",0.991
same,normalized growth,"locus YBR229C, strain ROT2, hits give low values",0.952
same,normalized growth,"locus YBR231C, strain swc5, hits give low values",0.994
same,normalized growth,"locus YBR279W, strain paf1, hits give low values",0.968
same,normalized growth,"locus YCL011C, strain gbp2, hits give low values",0.988
same,normalized growth,"locus YCL016C, strain dcc1, hits give low values",0.979
same,normalized growth,"locus YCL029C, strain bik1, hits give low values",0.986
same,normalized growth,"locus YCL069W, strain vba3, hits give low values",0.969
same,normalized growth,"locus YCR088W, strain abp1, hits give low values",0.994
same,normalized growth,"locus YDL005C, strain med2, hits give low values",0.994
same,normalized growth,"locus YDL035C, strain GPR1, hits give low values",0.972
same,normalized growth,"locus YDL040C, strain nat1, hits give low values",1.01
same,normalized growth,"locus YDL074C, strain BRE1, hits give low values",1.03
same,normalized growth,"locus YDL101C, strain DUN1, hits give low values",0.991
same,normalized growth,"locus YDL134C, strain PPH21, hits give low values",0.996
same,normalized growth,"locus YDL185W, strain tfp1, hits give low values",0.986
same,normalized growth,"locus YDL192W, strain arf1, hits give low values",0.99
same,normalized growth,"locus YDR001C, strain nth1, hits give low values",0.992
same,normalized growth,"locus YDR069C, strain doa4, hits give low values",0.901
same,normalized growth,"locus YDR101C, strain arx1, hits give low values",0.995
same,normalized growth,"locus YDR137W, strain rgp1, hits give low values",1.32 [resistant] (active)
same,normalized growth,"locus YDR150W, strain NUM1, hits give low values",0.974
same,normalized growth,"locus YDR159W, strain sac3, hits give low values",0.984
same,normalized growth,"locus YDR162C, strain NBP2, hits give low values",0.988
same,normalized growth,"locus YDR195W, strain ref2",1.07
same,normalized growth,"locus YDR297W, strain sur2, hits give low values",0.992
same,normalized growth,"locus YDR318W, strain mcm21, hits give low values",0.993
same,normalized growth,"locus YDR334W, strain swr1, hits give low values",0.957
same,normalized growth,"locus YDR335W, strain msn5, hits give low values",0.975
same,normalized growth,"locus YDR388W, hits give low values",0.98
same,normalized growth,"locus YDR392W, strain spt3, hits give low values",1.06
same,normalized growth,"locus YDR502C, strain sam2, hits give low values",0.959
same,normalized growth,"locus YEL003W, strain gim4, hits give low values",0.996
same,normalized growth,"locus YEL037C, strain rad23, hits give low values",0.968
same,normalized growth,"locus YEL061C, strain CIN8 (second series), hits give low values",0.992
same,normalized growth,"locus YEL061C, strain CIN8, hits give low values",0.984
same,normalized growth,"locus YER002W, strain NOP16, hits give low values",0.998
same,normalized growth,"locus YER015W, strain faa2, hits give low values",0.983
same,normalized growth,"locus YER016W, strain bim1, hits give low values",0.993
same,normalized growth,"locus YER110C, hits give low values",0.978
same,normalized growth,"locus YER111C, strain swi4, hits give low values",0.984
same,normalized growth,"locus YER155C, strain BEM2 (second series), hits give low values",0.992
same,normalized growth,"locus YER155C, strain BEM2, hits give low values",1
same,normalized growth,"locus YER167W, strain BCK2, hits give low values",0.994
same,normalized growth,"locus YFR010W, strain ubp6, hits give low values",0.88 (active)
same,normalized growth,"locus YGL078C, strain dbp3, hits give low values",0.968
same,normalized growth,"locus YGL086W, strain mad1, hits give low values",0.986
same,normalized growth,"locus YGL167C, strain pmr1, hits give low values",0.974
same,normalized growth,"locus YGL173C, strain kem1, hits give low values",0.928
same,normalized growth,"locus YGL227W, strain vid30, hits give low values",0.985
same,normalized growth,"locus YGL240W, strain doc1, hits give low values",0.975
same,normalized growth,"locus YGL248W, strain PDE1, hits give low values",0.987
same,normalized growth,"locus YGL253W, strain hxk2, hits give low values",0.989
same,normalized growth,"locus YGR078C, strain PAC10, hits give low values",1
same,normalized growth,"locus YGR135W, strain pre9, hits give low values",0.98
same,normalized growth,"locus YGR229C, strain SMI1, hits give low values",0.937
same,normalized growth,"locus YGR252W, strain gcn5, hits give low values",0.915
same,normalized growth,"locus YHR013C, strain ard1, hits give low values",0.891
same,normalized growth,"locus YHR027C, strain rpn1, hits give low values",0.989
same,normalized growth,"locus YHR030C, strain SLT2, hits give low values",0.994 and 1.02
same,normalized growth,"locus YHR079C, strain IRE1 (second series), hits give low values",0.986
same,normalized growth,"locus YHR079C, strain IRE1, hits give low values",1.03
same,normalized growth,"locus YHR094C, strain hxt1, hits give low values",0.998
same,normalized growth,"locus YHR129C, strain ARP1, hits give low values",1
same,normalized growth,"locus YHR142W, strain chs7, hits give low values",0.957
same,normalized growth,"locus YHR200W, strain rpn10, hits give low values",0.992
same,normalized growth,"locus YIL066C, strain RNR3, hits give low values",0.978
same,normalized growth,"locus YIL073C, strain SPO22, hits give low values",1.05
same,normalized growth,"locus YIL125W, strain kgd1, hits give low values",0.97
same,normalized growth,"locus YIR030C, strain dcg1, hits give low values",0.986
same,normalized growth,"locus YJL092W, strain hpr5, hits give low values",0.987
same,normalized growth,"locus YJL095W, strain BCK1 (second series), hits give low values",0.965
same,normalized growth,"locus YJL095W, strain BCK1, hits give low values",0.98 and 1.02
same,normalized growth,"locus YJL115W, strain asf1, hits give low values",0.957
same,normalized growth,"locus YJL129C, strain trk1, hits give low values",1.06
same,normalized growth,"locus YJL134W, strain LCB3, hits give low values",0.985
same,normalized growth,"locus YJL154C, strain vps35, hits give low values",0.97
same,normalized growth,"locus YJL164C, strain tpk1, hits give low values",0.964
same,normalized growth,"locus YJL166W, strain qcr8, hits give low values",0.984
same,normalized growth,"locus YJL168C, strain set2, hits give low values",0.996
same,normalized growth,"locus YJL187C, strain SWE1 (second series), hits give low values",1
same,normalized growth,"locus YJR043C, strain POL32, hits give low values",1.02
same,normalized growth,"locus YJR066W, strain TOR1, hits give low values",0.972
same,normalized growth,"locus YJR075W, strain HOC1, hits give low values",1
same,normalized growth,"locus YKL009W, strain mrt4, hits give low values",0.96
